High-throughput results from PubChem BioAssay.
Compounds with a hit are over-represented: about 11% of the library has one in this group of screens.
FLuc inh: blocks purified firefly luciferase enzyme activity; P08659; purified P. pyralis luciferase, luminescence, biochemical; Potency, µM (doses to about 115 µM), actives largely listed as inhibitors; 2.5% of 76,000 active; AID 1347043; also: nearly all actives have a fitted effect of over 65% in size
Target sequence (P08659 whole entry, looked up): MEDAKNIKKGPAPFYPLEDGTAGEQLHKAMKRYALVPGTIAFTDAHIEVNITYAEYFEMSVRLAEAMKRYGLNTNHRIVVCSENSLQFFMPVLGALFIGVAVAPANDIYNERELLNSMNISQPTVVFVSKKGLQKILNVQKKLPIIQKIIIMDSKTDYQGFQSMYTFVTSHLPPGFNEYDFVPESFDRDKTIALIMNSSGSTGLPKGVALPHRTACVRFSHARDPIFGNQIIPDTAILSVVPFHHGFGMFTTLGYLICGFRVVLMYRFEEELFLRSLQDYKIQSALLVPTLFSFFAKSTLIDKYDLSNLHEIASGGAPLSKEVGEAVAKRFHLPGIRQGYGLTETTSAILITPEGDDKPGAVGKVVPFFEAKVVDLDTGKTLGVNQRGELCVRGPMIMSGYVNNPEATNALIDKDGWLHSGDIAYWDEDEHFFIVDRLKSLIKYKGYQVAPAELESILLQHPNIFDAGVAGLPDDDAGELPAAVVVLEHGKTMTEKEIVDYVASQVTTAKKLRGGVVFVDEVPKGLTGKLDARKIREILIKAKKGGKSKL
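FLuc 10nM, D-luciferin 10uM, ATP 10uM, Mg acetate 10mM, Tris acetate pH 7.5, Tween/BSA; cpd qHTS; enzyme added last; CCD luminescence.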
HEK293 tox: cytotoxic compounds in HEK 293 cells; Potency, µM (titrated, usually from 115 µM), without a hit: at the highest dose activity change, negative = cytotoxicity, usual class: inhibitors; HEK 293 viability, ATP luminescence (CellTiter-Glo), 48-72 h; AID 1345083; 6.6% of 94,000 active; also: nearly all actives have a fitted effect of over 60% in size
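Viability of HEK 293 cells, plated at 250 cells/well, was judged by cellular ATP after compound treatment for 48 or 72 hr. Luminescence was imaged 10 min after CellTiter-Glo addition at room temperature.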
NIH3T3 tox: kills NIH 3T3 cells | AID 1345082 | 4.3% of 94,000 active | Potency, µM (top dose mostly 96.7 µM), for inactives: at the top dose activity change, negative = cytotoxicity, most hits filed as inhibitors | NIH 3T3 viability, CellTiter-Glo ATP luminescence, 48-72 h; also: nearly all actives have a fitted effect of over 55% in size
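Mouse fibroblast NIH 3T3 cells, 400 per well, received compound via pintool and were incubated for 48 or 72 hr prior to CellTiter-Glo ATP luminescence measurement.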
hNpr1 antagonist: human Npr1 receptor antagonism; HEK293 hNpr1 GloSensor cGMP, ANP-stimulated luminescence; Potency, µM (titrated, usually from 46.3 µM), inactives show at the top dose activity change, negative = inhibition, actives largely listed as inhibitors; 1.6% of 76,000 active; AID 1347048; calls by dose curve; also: nearly all actives have a fitted effect of over 60% in size
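HEK293 cells stably expressing human Npr1 and cGMP GloSensor pGS-40F, loaded 2 h with 2% GloSensor reagent, given compound 30 min at room temperature. Luminescence read before and 20 min after 0.1 nM hNppA.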
An asterisk follows results filed as active; i = inactive; ? = inconclusive; nt = no result shown; [ ] = dose if it differs, or a comment. Unless noted, calls follow the shape of the dose curve; as a rule, active = well fitted curve in the direction sought with a large enough effect; inconclusive = small, poorly fitted or top-dose-only effect, or another doubt; inactive = no such curve, though single readings can be large; an effect the other way counts as inactive or inconclusive. % is scaled to controls: 0 for no effect and ±100 for the full control effect; potency is read from the fitted curve at half-maximal effect.

SMILES	FLuc inh	HEK293 tox	NIH3T3 tox	hNpr1 antagonist
COc1cccc(-c2cc(C3CCN(C(=O)Nc4cccc(SC)c4)CC3)[nH]n2)c1	i	?	45µM*	1%
O=C1OCCCN1CCNc1ccc(-c2nc(-c3ccccc3F)no2)cn1	35µM*	?	-37%	-25%
CC1(C(=O)NCc2ccc(F)cc2)COCc2cnc(Nc3ccccc3)nc21 (centres undefined)	i	79µM*	?	?
CCCCn1c(=O)c(C(=O)NCCOC)nc2cccnc21	nt	-1%[172 µM]	-24%[138 µM]	nt
CCNC(=O)O[C@@H]1CO[C@H]2[C@@H]1OC[C@@H]2NC(=O)Nc1ccc(C(C)C)cc1	i	-20%[172 µM]	0%[174 µM]	2%[70.6 µM]
COc1cccc(CNC(=O)c2nn(C)c3nc(-c4ccccc4OC)ccc23)c1	nt	4%	-24%	nt
Cc1nc(-c2cccc(Cl)c2)n(CC(=O)Nc2ccc(C(F)(F)F)cc2)c(=O)c1CCO	i	32µM*	16µM*	-22%
CC1(c2ccccc2)N(Cc2ncccn2)C(=O)OC12CCN(Cc1ccc(F)cc1)CC2 (centres undefined)	i	?	-14%	-4%
O=[S+]1([O-])NCC2(CCN(Cc3cccs3)CC2)Oc2ncccc21	nt	-6%	-2%	nt
CCc1ccc(NC(=O)c2ccc(Cn3ccn4nc5c(c4c3=O)CCCC5)cc2)cc1	?	20µM*	?	-19%
O=C(NCc1ccccc1)N1CCc2nnc(C3CC3)n2CC1	nt	1%	i	nt
COc1ccc(NC(=O)c2cc(-c3ccc[nH]3)n[nH]2)cc1F	16µM*	5%	2%	5%
Cc1ccc(NC(=O)c2ccc3c(c2)N(C)C2CCCCCN2C3=O)cc1F (centres undefined)	i	32µM*	?	0%
CN(Cc1ccc(-n2cccn2)cc1)CC1CCN(CCc2ccc(F)cc2)CC1	i	?	?	-7%
CCC(C)NC(=O)C1CCN(C(=O)c2nnn3c2COC(c2ccc(C)cc2)C3)CC1 (centres undefined)	?	-4%	-17%	-2%
COc1ccc(-c2c(C(=O)Nc3cccc(Cl)c3)nc3sccn23)cc1	nt	63µM*	?	nt
Cc1noc([C@@H]2CN(Cc3ccccc3OC(C)C)C[C@H]2CO)n1	i	-14%	-17%	1%
CCS(=O)(=O)N1CCc2nc(-c3ccccc3)[nH]c2C1	nt	-13%	-17%	nt
CN1CCC(Cn2ccc3c(N4CCOCC4)nc(-c4cccc(N[S+](C)(=O)[O-])c4)cc32)CC1	i	?	?	0%
Cc1ccccc1-c1cc(C(=O)NCCc2cnc[nH]2)c2c(c1)N(C)CCO2	i	?	100µM*	-3%[70.6 µM]
COc1ccccc1-c1ccc2c(C(=O)N3CCC(Cc4ccccc4)CC3)nn(C)c2n1	nt	79µM*	?	nt
CCC1(O)CCC12CCN(C(=O)COc1ccc(F)cc1)CC2 (centres undefined)	nt	-3%	-24%	nt
N#Cc1ccc(C(=O)NC2CCN(c3cc(-c4ccccc4)[nH]n3)CC2)cc1	i	?	?	0%
CCc1[nH]ncc1C(=O)N[C@H]1CC[C@H](Nc2nccc(-c3ccccn3)n2)C1	i	?	?	-1%
CCN1c2cc(C(=O)Nc3cccc(C(F)(F)F)c3)ccc2C(=O)N2CCCCCC21 (centres undefined)	i	13µM*	?	-15%
SMILES	FLuc inh	HEK293 tox	NIH3T3 tox	hNpr1 antagonist
CCCCc1cc(C[C@@H]2C[C@H](NC(=O)c3ccco3)C2(C)C)no1	i	?	?	1%[70.6 µM]
CN1CC(=O)N(C2CCC2)Cc2c1ncnc2N1CCCCC1	nt	-4%	-13%	nt
COc1ccc2[nH]c3c(c2c1)CCNC31CCN(C(=O)C2CC=CC2)CC1	i	45µM*	-20%	4%
COc1ccc(C(=O)NC2CCN(Cc3cccc(-c4ccccc4OC)c3)CC2)cc1	nt	22µM*	?	nt
C[S+](=O)([O-])NCc1nnc2n1C(C(=O)NCc1cccc(C(F)(F)F)c1)CC2 (centres undefined)	nt	i	-16%	nt
Cc1ccc(C(=O)N2CCC(C(=O)N3CCC(c4nc5ncccc5[nH]4)CC3)CC2)cc1	nt	2%	-6%	nt
